High-throughput results deposited in PubChem BioAssay by National Center for Advancing Translational Sciences (NCATS).
CHX counter = counter-screen hit for Shiga toxin inhibitors, cycloheximide. 300,000 compounds, 12% hits. cell reporter, cycloheximide protein synthesis inhibition counterscreen. max response, %. AID 2314; in the data active = max response mostly above about 13%, no sharp cut-off; inactive = mostly below about 14%; also: read at 38.3 µM for the half of the compounds with a filed dose; 0% is about no effect
Pf growth 48h = inhibits P. falciparum growth in the first generation, 48 h; P. falciparum luciferase growth in erythrocytes, 48 h; Potency, µM (series often up to 28.7 µM), for the others: at the highest dose activity change, negative = inhibition, hits mostly inhibitors; 310,000 compounds, 5.9% hits; AID 504832; also: potency is read from the fitted curve at half-maximal effect; % is scaled to controls: 0 for no effect and ±100 for the full control effect
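Erythrocytes infected with P. falciparum carrying an integrated firefly luciferase reporter (2% hematocrit, 0.1% parasitemia final) were exposed to compounds in RPMI 1640 with 0.5% Albumax at 37 C, 5% CO2. Growth inhibition was scored as reduced luminescence.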
Shiga inhibitor = inhibitors of Shiga toxin in Vero cells; Vero cells, Shiga toxin protein synthesis inhibition reporter; inhibition, % at 38.7 µM; 290,000 compounds, 9.2% hits; in the data active = inhibition mostly above about 28%, no sharp cut-off; inactive = mostly below about 43%; also: 0% is about no effect
Pf growth 96h = P. falciparum growth inhibition at 96 hour, primary screen for plastid delayed-death inhibitors | P. falciparum luciferase reporter growth, 96 h | AID 504834 | 320,000 compounds, 6.9% hits | Potency, µM (series often up to 28.7 µM), for the others: at the highest dose activity change, negative = inhibition, most hits filed as inhibitors; also: potency is read from the fitted curve at half-maximal effect; % is scaled to controls: 0 for no effect and ±100 for the full control effect
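Infected RBCs, 2% Hct / 0.05% parasitemia final; luciferase-reporter P. falciparum; cpd 96 h, 37 C, 5% CO2; luciferase detection reagent; luminescence.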
NS1 inh = influenza NS1 inhibition; 270,000 compounds, 0.4% hits; Potency, µM (top dose mostly 46.1 µM), without a hit: top-dose activity, positive = more growth; AID 2326; calls by dose curve; also: potency is read from the fitted curve at half-maximal effect; actives are rising curves; nearly all actives have a fitted effect of over 50% in size
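A cell-based growth assay was used: compounds that relieve NS1-induced slow growth of budding yeast raise OD600. Assay medium was yeast nitrogen base with ammonium sulphate and -URA supplement, pH 6.0, with 2% galactose.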
FBPA Giardia inh = inhibitors of Giardia lamblia fructose-1,6-bisphosphate aldolase. A8B2U2. Potency, µM (series often up to 59.6 µM), for the others: at the top dose activity, negative = inhibition, usual class: inhibitors. AID 2451. purified Giardia FBPA. 290,000 compounds, 0.71% hits; also: potency is read from the fitted curve at half-maximal effect; % is scaled to controls: 0 for no effect and ±100 for the full control effect; nearly all actives have a fitted effect of over 55% in size
Target sequence (A8B2U2 whole entry, looked up): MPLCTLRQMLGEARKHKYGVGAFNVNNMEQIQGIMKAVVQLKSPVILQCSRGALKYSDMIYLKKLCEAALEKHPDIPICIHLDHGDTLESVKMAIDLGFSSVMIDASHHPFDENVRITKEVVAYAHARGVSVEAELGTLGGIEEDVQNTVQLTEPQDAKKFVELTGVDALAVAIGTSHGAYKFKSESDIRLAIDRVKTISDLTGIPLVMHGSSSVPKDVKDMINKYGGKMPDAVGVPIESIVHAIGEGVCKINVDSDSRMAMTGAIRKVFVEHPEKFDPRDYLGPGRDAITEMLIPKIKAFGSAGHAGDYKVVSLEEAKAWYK
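Giardia FBPA (40 nM reagent) was preincubated 10 min at RT with compound (up to 57.5 uM final), then substrate plus GAPDH/TPI/NAD/arsenate coupling system with diaphorase/resazurin was added; resorufin fluorescence (525/598 nm) was read after 20 min.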
The depositor's hits bear a star; i = inactive; ? = inconclusive; . = not tested or not shown; + = active, no number; [ ] = another dose, or the depositor's remark. Sampled rows, rich in hits. Any-hit rate of the full collection: about 21%. Unless noted, calls follow the shape of the dose curve; as a rule, active = well fitted curve in the direction sought with a large enough effect; inconclusive = small, poorly fitted or top-dose-only effect, or another doubt; inactive = no such curve, though single readings can be large; an effect the other way counts as inactive or inconclusive.

SMILES	CHX counter	Pf growth 48h	Shiga inhibitor	Pf growth 96h	NS1 inh	FBPA Giardia inh
Cc1ccc(SCCC(=O)NCc2ccco2)cc1	4.6	13.8%	11.7	4.0%	-7.8%	4.8%
Cc1c(C(=O)N2CCCCC2C)sc2nc3n(c(=O)c12)CCC3 (configuration not stated)	-2.5	13.5%	1.1	1.8%	2.9%	1.0%
Cc1ccc(Oc2ccc(Cl)cc2NC(=O)c2cnccn2)cc1	5.0	?	19.0	.	0.1%	4.3%
COc1ccc(OC)c(C2=C/C(=C/c3ccccn3)C(=O)O2)c1	-1.3	?	-8.9	5.22µM*	.	?
COc1ccc(NC(=O)CN2C(=O)NC(CC(C)C)C2=O)cc1S(=O)(=O)N1CCOCC1 (configuration not stated)	.	0.6%	.	8.3%	.	.
CCOc1ccc2[nH]c3c(NCCO)ncnc3c2c1	19.7*	10.7%	36.3	11.7%	-1.1%	11.9%
COc1ccccc1C(=O)NCC(=O)NNC(=O)C1COc2ccccc2O1 (configuration not stated)	.	-8.1%	.	10.0%	.	.
Cc1cc(C(=O)Nc2ccccc2Cl)n(-c2ccccc2)n1	9.4	6.0%	-4.7	33.4%	-0.3%	1.0%
O=S(=O)(c1ccc(Cl)cc1)N1CCC2(CC1)OCCN2S(=O)(=O)c1cccs1	.	13.1µM*	.	?	.	.
C/C(=N\NC(=O)c1ccc(Cn2cc(Br)cn2)o1)c1cccc(NC(=O)C(C)(C)C)c1	14.0	-29.5%	27.2	?	-9.7%	2.9%
O=C(O)CC(NNC(=O)c1ccccc1)C(=O)Nc1ccc([N+](=O)[O-])cc1 (configuration not stated)	36.5*	11.7%	67.5*	-0.1%	14.6%	-8.0%
Cc1cc(C)n(-c2ncnc3sc4c(c23)CCCC4)n1	-7.6	-11.9%	-8.0	13.1µM*	-8.2%	21.3%
O=[N+]([O-])c1ccc(-c2ccc(/C=N/O)o2)cc1	33.3*	84.3%	108.8*	78.2%	-41.0%	-11.1%
CCOc1ccc(/C=N/NC(=O)c2ccc(Cn3cc(Br)cn3)o2)cc1	28.0*	-1.4%	+	53.3%	-9.5%	-0.8%
CC(C)Nc1oc(-c2cccc3ccccc23)nc1C#N	30.0*	?	84.3*	-24.2%	-14.1%	11.6%
CC(C)(C)N1C(=O)Cc2c1nc(N)c1c(N)nc(N3CCCCC3CO)c(C#N)c21 (configuration not stated)	9.8	?	31.0	5.86µM*	?	4.3%
Cc1ccc(-c2csc(NC(=O)Cc3ccc(F)cc3)n2)o1	14.6*	-2.9%	36.9	-17.8%	.	-18.7%
COc1ccccc1N1CCN(S(=O)(=O)CCNC(=O)C2CCCCC2)CC1	.	-6.0%	.	2.2%	.	.
N#Cc1ccccc1NC(=O)Nc1ccccc1	-3.0	8.7%	-5.1	51.1%	-3.1%	2.3%
COC(=O)c1ccc(NC(=O)COC(=O)COc2cccc3c2OC(C)(C)C3)cc1	.	-29.9%	.	-21.6%	.	.
O=C(NCc1ccco1)c1ccc(Cl)cc1[N+](=O)[O-]	-3.6	7.5%	-2.5	27.1%	-0.6%	0.1%
Cc1cccn2c(=O)c3cc(C(=O)NC(C)c4ccccc4)c(=N)n(CCCn4ccnc4)c3nc12 (configuration not stated)	1.3	0.415µM*	-8.6	0.415µM*	15.8%	4.7%
NC(=O)CN1C(=O)NC2(CCOc3ccccc32)C1=O (configuration not stated)	10.6	41.3%	-1.6	0.0%	5.4%	-2.1%
CC(C)C1=CC2=CCC3[C@@](C)(CCC[C@@]3(C)C(=O)O)C2CC1 (some centres not stated)	.	.	.	.	.	0.8%
O=C(CSc1ccc(Cl)cc1)NC(=O)NCc1ccco1	-0.8	12.2%	19.4	50.1%	.	1.5%
SMILES	CHX counter	Pf growth 48h	Shiga inhibitor	Pf growth 96h	NS1 inh	FBPA Giardia inh
Cc1ccc(S(=O)(=O)N2CCN(C(=O)CSc3nnc(-c4ccco4)o3)CC2)cc1	-1.5	.	-8.7	10.4µM*	-16.3%	1.3%
CC(C)C[C@H](NC(=O)[C@H](CC(C)C)NC(=O)[C@H](Cc1ccccc1)NC(=O)[C@@H](N)Cc1ccc(O)cc1)C(=O)N[C@@H](CCCN=C(N)N)C(=O)N[C@@H](CC(N)=O)C(=O)N1CCC[C@H]1C(=O)O	-4.8	.	-9.0	.	.	3.4%
O=C(CCSCc1ccccc1F)N1CCN(c2ccccn2)CC1	27.6*	27.4%	78.7*	?	-15.8%	-3.0%
Cc1cc(C(=O)Nc2nc3c(s2)CCCC3)no1	16.7*	249.2%	22.0	-25.0%	-11.9%	-3.9%
O=C1c2ccccc2-c2onc3ccc(N4CCCC4)c1c23	-5.6	9.28µM*	11.5	39.2%	.	?
Cc1ccc(Nc2nc(COC(=O)C3CC3)cs2)cc1	51.6*	94.4%	74.6*	55.8%	-11.6%	-8.5%
Cc1cc(C(=O)N/N=C/c2ccccc2Br)no1	36.0*	73.0%	60.1*	0.0%	-14.9%	1.0%
COc1ccc(Cl)c(N2CCN(CCCNC(=O)Nc3ccc(C)cc3)CC2)c1	-2.4	13.1µM*	-2.7	.	-6.8%	3.0%
O=C(CSc1ccccc1)NCc1ccc(F)cc1	39.5*	85.0%	79.8*	5.0%	-5.7%	2.2%
CN(C)C(=O)CCc1nc(-c2ccc(C(C)(C)C)cc2)no1	43.8*	171.5%	123.3*	21.9%	-21.2%	-1.3%
CSCC[C@H](NC(=O)[C@H](CC(C)C)N1CCC(NC(=O)[C@@H](NC(=O)[C@H](Cc2ccccc2)NC(=O)[C@H](CO)NC(=O)[C@H](CC(=O)O)NC(=O)[C@@H](N)CCCCN)C(C)C)C1=O)C(N)=O (some centres not stated)	-10.3	.	-4.4	.	.	-4.5%
COc1ccc2[nH]c3c(NCCN4CCCCC4)ncnc3c2c1	6.1	2.08µM*	4.2	20.1%	4.7%	5.2%
Cc1cc(=O)[nH]c(N/N=C/c2ccc(-c3ccc(F)cc3)o2)n1	15.5	7.4%	49.6	50.2%	?	-8.3%
CCn1c(SCC(=O)Nc2ccccc2-c2ccccc2)nnc1-c1ccoc1C	8.9	?	12.6	11.7µM*	-11.2%	-3.3%
FC(F)(F)c1ccccc1-c1nc(N2CCNCC2)c2ccccc2n1	.	.	.	.	.	-1.7%
CS(=O)(=O)N1N=C(c2ccccc2)CC1c1ccc2c(c1)OCO2 (configuration not stated)	66.3*	85.8%	99.0*	6.2%	8.7%	-0.4%
CCN(CC)CCNc1nc(-n2nc(C)cc2C)nc2sc3c(c12)CC(C)(C)OC3	11.8*	?	31.3	?	-8.2%	-1.1%
